Results reported in PubChem BioAssay AID2099 (Broad Institute, 2009).
In all, about 330,000 compounds went through this assay and about 230 (0.07%) were called active. Shown is part of a subset that was picked to be rich in actives. Unmarked numbers belong to inactive results.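 The calls were made as follows: active = more than half of a compound's replicate wells show inhibition beyond 50%, single wells judged on their own value; inconclusive = some, but no more than half, of replicates pass 50% inhibition; inactive = no replicate passes 50% inhibition.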

molecular target: Lysine-specific demethylase 4C (Homo sapiens) (UniProt Q9H3R0); assay: inhibitors of GASC-1 histone demethylase, primary screen, biochemical, fluorescence, DELFIA europium (AID 2099); details: GST-JMJD2C(1-420) H3K9me3 demethylation, at 2.35 µM, hits give high values;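 also: signal counts dimethyl H3K9 product captured on neutravidin plate; 0% = median of DMSO wells and 100% = 0.3 times that DMSO median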
Sequence (Q9H3R0 1-420 limits assumed): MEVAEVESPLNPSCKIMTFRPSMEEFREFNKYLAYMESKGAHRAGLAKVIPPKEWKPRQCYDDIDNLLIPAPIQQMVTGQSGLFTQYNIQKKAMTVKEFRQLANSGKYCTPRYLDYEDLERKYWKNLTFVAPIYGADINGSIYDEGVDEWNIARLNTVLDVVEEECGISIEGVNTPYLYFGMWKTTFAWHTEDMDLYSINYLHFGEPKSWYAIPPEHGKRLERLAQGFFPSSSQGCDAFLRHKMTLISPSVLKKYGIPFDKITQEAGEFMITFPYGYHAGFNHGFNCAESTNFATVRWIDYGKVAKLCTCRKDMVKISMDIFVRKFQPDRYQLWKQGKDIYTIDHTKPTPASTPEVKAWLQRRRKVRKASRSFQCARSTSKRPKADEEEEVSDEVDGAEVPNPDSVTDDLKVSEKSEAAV

Row | SMILES | inhibition
1 | CCCCn1c(N)c(N(CCOC)C(=O)c2cccc(S(=O)(=O)N(C)c3ccccc3)c2)c(=O)[nH]c1=O | -2.28%
2 | C/C(=N\NC(=O)CCn1nc(C)cc1C)C(C)(C)C | -1.66%
3 | O=c1cc(-c2ccccc2)[nH]c2cc(F)ccc12 | 0.818%
4 | O=C(NCc1cccs1)c1ccc(CS(=O)Cc2ccccc2Cl)o1 (stereo unspecified) | -4.03%
5 | COc1cc2c(cc1OC)CC1(CCCCC1)N=C2 | 2.64%
6 | C=CCn1cc(Cl)cc(C(=O)Nc2ccccc2)c1=O | 3.59%
7 | CCC(C(=O)NCCC(C)C)N(Cc1ccccc1Cl)C(=O)c1snc(C(N)=O)c1N (stereo unspecified) | -1.98%
8 | O=C1CCC(=O)N1CCOP1(=O)COc2ccccc2OC1 | 2.42%
9 | Cc1ccc(CSc2nc3[nH]ncc3c(=O)[nH]2)cc1 | -14.5%
10 | CN(CC1CCCO1)S(=O)(=O)c1ccc(C(=O)Nc2ccc([N+](=O)[O-])cc2)cc1 (stereo unspecified) | -19.5%
11 | COc1ccc(NC(=O)CN(C)C(=O)c2cccc(S(=O)(=O)N3CCN(c4ccccc4)CC3)c2)cc1 | 38.9%
12 | CCN1C(=O)C(=O)N(CC(=O)Nc2cc(C)ccc2C)C1=O | 8.4%
13 | O=C1c2ccccc2C(=O)N1CCOc1ccc(F)cc1 | -6.36%
14 | COc1ccc(F)c(-c2nc(CN3CCC(c4ccccc4)CC3)c(C)o2)c1 | -8.87%
15 | CCOC(=O)c1ccc(NC(=S)N2CCN(c3ccccn3)CC2)cc1 | 21.6%
16 | CCC(=O)NC(Nc1cc(C)ccn1)(C(F)(F)F)C(F)(F)F | -10.4%
17 | CC(=O)Nc1ccc(NC(=O)C(C)OC(=O)C2CC(=O)N(CCc3ccccc3)C2)cc1 (stereo unspecified) | 0.0499%
18 | N#Cc1c(N2CCCCC2)nc(N)c2c(N)nc(SCC(=O)O)cc12 | 65.6% (active)
19 | CC(C)=CCN1CCN(Cc2cc3ccccc3[nH]2)CC1CCO (stereo unspecified) | -4.87%
20 | CCOc1ccc(-n2c(N)c(C(=O)NCC3CCCO3)sc2=S)cc1 (stereo unspecified) | -1.83%
21 | COc1ccc(NC(=O)C2CCC(CNc3c(N4CCCCC4)c(=O)c3=O)CC2)c(OC)c1 (stereo unspecified) | -6.37%
22 | CCC(CO)Oc1cc(NC(=O)c2cccc(F)c2)c2ncn(C(C)C)c2c1 (stereo unspecified) | -5.85%
23 | O=C(NCN1CCN(CCO)CC1)c1cnccn1 | -26.1%

Row | SMILES | inhibition
24 | CCCCn1c(N)c(N(CC(C)C)C(=O)c2ccc(-n3c(C)ccc3C)cc2)c(=O)[nH]c1=O | -11.1%
25 | CCOc1cnc(-c2c(-c3ccccc3Cl)noc2C)o1 | 0.379%
26 | COc1cc(OC)cc(-c2nnc(N(C)C(=O)c3ccncc3)s2)c1 | -7.55%
27 | CC(C)C[C@H](NC(=O)C1CCC(CNC(=O)[C@@H]2CCCN2C(=O)OC(C)(C)C)CC1)C(=O)O (stereo partly specified) | 0.085%
28 | Nc1nc(NCC(=O)O)nc(N2CCCCCC2)c1[N+](=O)[O-] | 21.9%
29 | CC1CN(C(=O)CCC(=O)NCCCN2CCC(Cc3ccccc3)CC2)c2cc(Cl)ccc2O1 (stereo unspecified) | 2.61%
30 | CC(=O)NCCc1ccc(S(=O)(=O)Nc2ccc(C)c(S(=O)(=O)N3CCOCC3)c2)cc1 | -18.7%
31 | O=C1Nc2cc(Cl)c(Cl)cc2N(O)N1c1ccccc1Cl | -2.09%
32 | CCC(c1nnc(SCC(=O)NNC(=O)c2ccccc2)n1Cc1ccccc1)N(C)C (stereo unspecified) | 24.1%
33 | C[C@H](C(=O)CC(=O)OC(C)(C)C)[C@H](O)c1ccc(C(F)(F)F)cc1 | 1.41%
34 | Cc1ccc(C2=NN(C)c3nc4ccccc4n3C2)cc1 | 4.06%
35 | Cc1ccc2nc(-c3ccc(NC(=O)CN(C)S(=O)(=O)c4ccccc4)cc3)sc2c1 | -15.6%
36 | CCC(=O)N1c2ccc(S(=O)(=O)NCc3ccco3)cc2CC1C (stereo unspecified) | 15.7%
37 | O=C(CN1C(=O)NC2(CCCCCC2)C1=O)NCc1ccc(F)cc1 | 2.24%
38 | CC1CN(C(=O)COC(=O)c2cccc(NS(=O)(=O)c3ccccc3)c2)CC(C)O1 (stereo unspecified) | -11.9%
39 | CCOc1ccc(N(C)Cc2cc(=O)oc3ccc(OC)cc23)cc1 | -5.29%
40 | CCCCCOC(=O)C1=C(C)Nc2nnnn2C1c1ccc(OC)c(OC)c1OC (stereo unspecified) | -7.05%
41 | COc1ccc(-c2nc3n(c(=O)c2C#N)CCS3)c(OC)c1 | -2.02%
42 | Cc1ccc(C(=O)CN2C(=O)NC3(CCOc4ccccc43)C2=O)s1 (stereo unspecified) | 0.803%
43 | O=[N+]([O-])c1ncc(Br)cc1Nc1ccccc1 | -32.6%
44 | CC(C)(C)n1nnc(CCc2nnn(C(C)(C)C)n2)n1 | 4.71%
45 | CC(C)CCN1CCN(Cc2cn[nH]c2C2CCCCC2)CC1CCO (stereo unspecified) | -11.2%
46 | CCOc1ccc(C(C)=O)cc1COC(=O)c1cnc(Cl)c(Cl)c1 | -8.14%

Row | SMILES | inhibition
47 | Cc1ccccc1-c1cc(C(=O)NCC2CC2)n(CC2CC(c3cccnc3)=NO2)n1 (stereo unspecified) | -1.99%
48 | COC(=O)c1c(NC(=O)CN(c2ccc(C)c(C)c2)S(C)(=O)=O)sc2c1CCCC2 | 5.54%
49 | C=CCc1cc(S(=O)(=O)c2ccc(O)c(CC=C)c2)ccc1O | 11.5%
50 | O=C(CSCc1c(Cl)cccc1Cl)NN1C(=O)c2ccccc2C1=O | -14.7%
51 | OC(COc1ccc(CN2CCSCC2)cc1)CN1CCCCC1 (stereo unspecified) | 6.13%
52 | O=C(N/C(=C\c1ccc([N+](=O)[O-])cc1)C(=O)N1CCOCC1)c1cccc(Br)c1 | -3.44%
53 | COC(=O)c1cc(CNC(=O)CC(C)c2ccccc2)ccc1OC (stereo unspecified) | -9.06%
54 | CSc1ccccc1NC(=O)c1cc(C2CC2)on1 | 4.43%
55 | Cc1ccc(S(=O)(=O)N2CCC(C(=O)OCC(=O)N(C)c3ccccc3)CC2)cc1C | 10.2%
56 | CCOc1ccc(S(=O)(=O)N2CCC(c3ccccc3)CC2)cc1C(=O)O | -0.18%
57 | O=S(=O)(NCCc1ccccn1)c1cc(Cl)cc(Cl)c1O | 6.23%
58 | O=C(O)CCCn1cc(NC(=O)COc2cccc(Cl)c2)cn1 | -414%
59 | c1cc(-c2nn[nH]n2)ccc1CN1CCCCC1 | 12.9%
60 | N#Cc1c(/N=C/N2CCCC2)oc(-c2ccccc2)c1-c1ccccc1 | -7.68%
61 | COc1cc(NC(=O)c2ccccc2)c(OC)cc1NC(=O)Cc1ccccc1 | 0.759%
62 | CCCCn1c(N)c(N(CC(C)C)C(=O)c2cccc(S(=O)(=O)N3CCN(C(C)=O)CC3)c2)c(=O)[nH]c1=O | -1.72%
63 | CN(C)c1nc(N)nc(CSc2nnnn2-c2cccc3ccccc23)n1 | -13.8%
64 | CN(/C(=N/S(=O)(=O)c1cccs1)c1ccccc1)c1ccc(O)cc1 | -2.26%
65 | O=C(Cc1cccs1)NCc1cccc(C(F)(F)F)c1 | 2.56%
66 | CC(=O)Nc1ccc(Nc2ncnc3c2nnn3Cc2ccccc2Cl)cc1 | 1.4%
67 | O=C(NCCNc1ccc([N+](=O)[O-])cc1)c1cccc2c(Br)cccc12 | 7.15%
68 | Cc1ccccc1CN1C[C@@H]2C[C@@H](c3ccc4nsnc4c3)N3CCC[C@@]23C1=O | 10.6%
69 | CCC(C(=O)Nc1ccc(C(C)C)cc1)c1ccccc1 (stereo unspecified) | -16%

Row | SMILES | inhibition
70 | COc1cccc(NC(=O)CN(C)CC(=O)c2c(N)n(Cc3ccccc3)c(=O)n(C)c2=O)c1 | -0.288%
71 | COC(=O)c1cc(C(=O)NC(C)C2CC3CCC2C3)cc([N+](=O)[O-])c1 (stereo unspecified) | -12.5%
72 | CCN1CCC2(CC1)N=C(c1ccc(F)cc1)C(=S)N2C(=O)c1ccc(C)cc1 | -5.72%
73 | COc1cccc(-c2nnc(N(C)C(=O)c3ccno3)s2)c1 | -39.9%
74 | Cc1cc(=O)n2nc(N3CCC(C(=O)Nc4c(F)c(F)c(F)c(F)c4F)CC3)sc2n1 | 1.58%
75 | CCCC(=O)N1CCC(CCC(=O)NC2CC2)CC1 | 33.1%
76 | COc1ccc([N+](=O)[O-])cc1NC(=O)CC1SC(=Nc2cccc(C)c2C)N(/N=C(\C)c2ccc(C)cc2)C1=O (stereo unspecified) | -21.9%
77 | CCOC(=O)C(=Cc1ccccc1OC)C(=O)OCC | -1.48%
78 | Cc1sc2ncn(CC(=O)NCCCC(=O)N(C)Cc3ccccc3)c(=O)c2c1C | 3.53%
79 | OCCC1CN(Cc2ccc3nsnc3c2)CCN1C1CCCC1 (stereo unspecified) | -2.72%
80 | Cc1noc(NS(=O)(=O)c2ccc(N3CC(O)=C(c4ccccc4)C3=N)cc2)c1C | -10.1%
81 | COc1ccc(NS(=O)(=O)c2ccc(N3CCN(CCO)CC3)c([N+](=O)[O-])c2)cc1 | 1.9%
82 | CN1C(=O)c2ccccc2C(C(=O)NCCCN2CCCC2)C1c1c[nH]c2ccccc12 (stereo unspecified) | -5.55%
83 | CCC1(C)N(O)C(C)(C)C(c2ccc(OC)cc2)=[N+]1[O-] (stereo unspecified) | 1.82%
84 | CC(C)Cn1c(N2CCN(C(=O)/C=C/c3ccccc3)CC2)nc2ccccc21 | 12%
85 | CCCCN1CCNC1=S | 0.223%
86 | CC1CC(C)(C)CC2(C1)NC(=O)N(CC(=O)Nc1nccs1)C2=O (stereo unspecified) | 12%
87 | O=C(CCCOc1ccccc1)NCc1ccco1 | 8.15%
88 | Cc1noc(C)c1C(=O)OCC(=O)N1CCN(S(=O)(=O)c2ccc3ccccc3c2)CC1 | -0.0421%
89 | COc1ccc(C2(CNC(=O)Cc3ccc(OC)c(OC)c3)CCCC2)cc1 | -23.7%
90 | CCc1ccc(-c2nnn(Cc3nc4ccccc4s3)n2)cc1 | 51.2%
91 | Cc1nnc(SC(C(=O)c2ccccc2)c2ccccc2)[nH]c1=O (stereo unspecified) | -3.86%
